Laboratory results from PubChem BioAssay AID1159580 (chemical genetic matrix, 2015).
Out of some 5,500 compounds screened, about 2,000 (36%) were called active. Not shown: some 18% with an inconclusive outcome. Rule as the data show it: active = normalized growth mostly below about 0.91 (no sharp cut-off); inconclusive = no clear call, values can overlap the other calls; inactive = mostly above about 0.92. The list shows a part of the results.

Assay: chemical genetic growth profiling, strain panel (AID 1159580);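 also: tested at 20 µM; growth read once vehicle control cultures reached saturation at 30 °C; 1 = growth at the plate median or of vehicle wells; lower values mean less growth of the strain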
Details: S. cerevisiae deletion strains, growth OD
[1] = locus YAR019C, strain CDC15, active compounds read low
[2] = locus YBL105C, strain PKC1, active compounds read low
[3] = locus YBR135W, strain CKS1, active compounds read low
[4] = locus YBR136W, strain MEC1, active compounds read low
[5] = locus YBR160W, strain CDC28, active compounds read low
[6] = locus YDL017W, strain CDC7, active compounds read low
[7] = locus YDL028C, strain MPS1, active compounds read low
[8] = locus YDL101C, strain DUN1, active compounds read low
[9] = locus YDL108W, strain KIN28, active compounds read low
[10] = locus YDL132W, strain cdc53, active compounds read low
[11] = locus YDL214C, strain PRR2, active compounds read low
[12] = locus YDR052C, strain DBF4, active compounds read low
[13] = locus YDR054C, strain cdc34, active compounds read low
[14] = locus YDR226W, strain ADK1, active compounds read low
[15] = locus YDR477W, strain SNF1, active compounds read low
[16] = locus YER123W, strain YCK3, active compounds read low
[17] = locus YER133W, strain GLC7, active compounds read low
[18] = locus YFL009W, strain cdc4, active compounds read low
[19] = locus YFL029C, strain CAK1, active compounds read low
[20] = locus YFR003C, strain YPI1, active compounds read low
[21] = locus YFR019W, strain FAB1, active compounds read low
[22] = locus YFR028C, strain CDC14, active compounds read low
[23] = locus YGR040W, strain KSS1, active compounds read low
[24] = locus YGR052W, strain FMP48, active compounds read low
[25] = locus YGR092W, strain DBF2, active compounds read low
[26] = locus YHR030C, strain SLT2, active compounds read low
[27] = locus YHR079C, strain IRE1, active compounds read low
[28] = locus YHR082C, strain KSP1, active compounds read low
[29] = locus YHR205W, strain SCH9, active compounds read low
[30] = locus YIL147C, strain SLN1, active compounds read low
[31] = locus YJL095W, strain BCK1, active compounds read low
[32] = locus YJL128C, strain PBS2, active compounds read low
[33] = locus YJL157C, strain FAR1, active compounds read low
[34] = locus YJR016C, strain ILV3, active compounds read low
[35] = locus YJR066W, strain TOR1 (second series), active compounds read low
[36] = locus YJR066W, strain TOR1, active compounds read low
[37] = locus YKL048C, strain ELM1, active compounds read low
[38] = locus YKL067W, strain YNK1, active compounds read low
[39] = locus YKL101W, strain HSL1, active compounds read low
[40] = locus YKL193C, strain SDS22, active compounds read low
[41] = locus YKL203C, strain TOR2, active compounds read low
[42] = locus YLR113W, strain HOG1, active compounds read low
[43] = locus YLR133W, strain CKI1, active compounds read low
[44] = locus YLR403W, strain SFP1, active compounds read low
[45] = locus YML070W, strain DAK1, active compounds read low
[46] = locus YMR001C, strain CDC5, active compounds read low
[47] = locus YMR205C, strain PFK2 (second series), active compounds read low
[48] = locus YMR277W, strain FCP1, active compounds read low
[49] = locus YNL006W, strain LST8, active compounds read low
[50] = locus YNL020C, strain ARK1, active compounds read low
[51] = locus YNL161W, strain CBK1, active compounds read low
[52] = locus YNL183C, strain NPR1, active compounds read low
[53] = locus YNL207W, strain RIO2, active compounds read low
[54] = locus YNL222W, strain SSU72, active compounds read low
[55] = locus YNL307C, strain MCK1 (second series), active compounds read low
[56] = locus YOL078W, strain AVO1, active compounds read low
[57] = locus YOL136C, strain PFK27, active compounds read low
[58] = locus YOR061W, strain CKA2, active compounds read low
[59] = locus YOR119C, strain RIO1, active compounds read low
[60] = locus YOR231W, strain MKK1, active compounds read low
[61] = locus YOR329C, strain SCD5, active compounds read low
[62] = locus YPL031C, strain PHO85, active compounds read low
[63] = locus YPL153C, strain RAD53, active compounds read low
[64] = locus YPL204W, strain HRR25, active compounds read low
[65] = locus YPL209C, strain IPL1, active compounds read low
[66] = locus YPL256C, strain CLN2, active compounds read low
[67] = locus YPR025C, strain CCL1, active compounds read low
[68] = locus YPR106W, strain ISR1, active compounds read low
[69] = locus YPR111W, strain DBF20, active compounds read low
[70] = strain NNK1, active compounds read low
[71] = strain TSCII, active compounds read low

Measured: normalized growth

Cn1cc(Br)c(-c2cccc(NS(=O)(=O)c3ccc(Cl)cc3)c2)n1
inactive: [1] 0.987 | [2] 0.976 | [3] 0.998 | [4] 0.995 | [5] 0.979 | [6] 0.987 | [7] 0.992 | [8] 0.977 | [9] 0.999 | [10] 0.994 | [11] 1 | [12] 0.976 | [13] 0.988 | [14] 0.987 | [15] 0.992 | [16] 0.998 | [17] 1 | [18] 0.989 | [19] 0.993 | [20] 0.994 | [21] 1 | [22] 0.998 | [23] 0.995 | [24] 1.04 | [25] 0.984 | [26] 1.12 | [27] 1.11 | [28] 1.11 | [29] 0.987 | [30] 0.986 | [31] 0.988 | [32] 0.986 | [33] 0.998 | [34] 0.993 | [35] 1.01 | [36] 1.07 | [37] 0.999 | [38] 1.02 | [39] 1 | [40] 0.995 | [41] 1.06 | [42] 0.983 | [43] 1 | [44] 0.999 | [45] 1.01 | [46] 0.985 | [47] 1.01 | [48] 0.998 | [49] 0.999 | [50] 0.997 | [51] 0.981 | [52] 1.06 | [53] 0.987 | [54] 0.995 | [55] 0.98 | [56] 1 | [57] 1 | [58] 1 | [59] 1.06 | [60] 0.982 | [61] 0.986 | [62] 0.989 | [63] 0.994 | [64] 0.997 | [65] 0.992 | [66] 1.13 | [67] 0.981 | [68] 0.99 | [69] 0.985 | [70] 1 | [71] 0.993

O=S(=O)(Nc1c(F)cccc1F)c1ccc(Cl)c(Cl)c1
inactive: [1] 0.933 | [2] 0.946 | [3] 0.932 | [4] 0.943 | [5] 0.937 | [6] 0.945 | [7] 0.939 | [8] 0.949 | [9] 0.947 | [10] 0.961 | [11] 0.984 | [12] 0.956 | [13] 0.933 | [14] 0.943 | [15] 0.959 | [16] 0.962 | [17] 0.964 | [18] 0.931 | [19] 0.933 | [20] 0.946 | [21] 0.948 | [22] 0.933 | [23] 0.951 | [24] 1.05 | [25] 0.843 | [26] 0.956 | [27] 0.942 | [28] 1 | [29] 0.982 | [30] 0.933 | [31] 0.947 | [32] 0.874 | [33] 0.97 | [34] 0.931 | [35] 0.967 | [36] 1.03 | [37] 0.93 | [38] 0.962 | [39] 0.96 | [40] 0.937 | [41] 1.02 | [42] 0.926 | [43] 0.964 | [44] 0.966 | [45] 0.961 | [46] 0.937 | [47] 0.973 | [48] 0.936 | [49] 0.941 | [50] 0.955 | [51] 0.94 | [52] 0.947 | [53] 0.937 | [54] 0.937 | [55] 0.95 | [56] 0.938 | [57] 0.985 | [58] 0.969 | [59] 1.05 | [60] 0.935 | [61] 0.943 | [62] 0.964 | [63] 0.927 | [64] 0.95 | [65] 0.94 | [66] 0.914 | [67] 0.934 | [68] 0.957 | [69] 0.934 | [70] 0.953 | [71] 0.93

COC(=O)c1cccc(NS(=O)(=O)c2ccc(Cl)c(Cl)c2)c1
active: [42] 0.861
inactive: [1] 0.981 | [2] 0.969 | [3] 0.973 | [4] 0.973 | [5] 0.983 | [6] 0.978 | [7] 0.977 | [8] 0.979 | [9] 0.973 | [10] 0.981 | [11] 0.971 | [12] 0.972 | [13] 0.961 | [14] 0.986 | [15] 0.991 | [16] 0.973 | [17] 0.985 | [18] 0.97 | [19] 0.982 | [20] 0.974 | [21] 0.994 | [22] 0.973 | [23] 1 | [24] 1.01 | [25] 0.948 | [26] 0.852 | [27] 0.923 | [28] 1.08 | [29] 0.904 | [30] 0.975 | [31] 0.896 | [32] 0.902 | [33] 0.98 | [34] 0.981 | [35] 0.98 | [36] 1.06 | [37] 0.949 | [38] 0.972 | [39] 0.962 | [40] 0.974 | [41] 1.05 | [43] 0.978 | [44] 0.985 | [45] 0.963 | [46] 0.975 | [47] 0.977 | [48] 0.973 | [49] 0.978 | [50] 0.974 | [51] 0.982 | [52] 1.04 | [53] 0.974 | [54] 0.98 | [55] 0.973 | [56] 0.979 | [57] 0.959 | [58] 0.986 | [59] 1.05 | [60] 0.953 | [61] 0.977 | [62] 0.98 | [63] 0.963 | [64] 0.959 | [65] 0.981 | [66] 0.895 | [67] 0.977 | [68] 0.977 | [69] 0.972 | [70] 0.966 | [71] 0.98
